Data on 20 compounds can be found in PubChem BioAssay (NCATS).

The structures appear in SMILES notation. Records with an inconclusive call do not appear. Calls of active or inactive are those of the source. The call rests on the fitted dose curve; in most records, active means well fitted curve in the direction sought with a large enough effect; inconclusive means small, poorly fitted or top-dose-only effect, or another doubt; inactive means no such curve, though single readings can be large; an effect the other way counts as inactive or inconclusive.

A short description of assay [1]: UWB1.289 Cancer Cell Toxicity qHTS against the NCATS CANVASS Library (AID 1347347). Further: nearly all actives have a fitted effect of over 60% in size. The essentials: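 1000 cells/well seeded and rested 4 h at 37 °C before pin transfer of compounds in an 11-pnt series. Exposure 72 h at 37 °C/5% CO2; viability by CellTiter-Glo luminescence after 15 min at room temperature.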
For orientation: qHTS replaces the single test concentration by a dilution series.

Assay [2] is described as follows: KB-8-5-11 Cancer Cell Toxicity qHTS against the NCATS CANVASS Library (AID 1347364). Further: nearly all actives have a fitted effect of over 75% in size. The gist of the method: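 Terse: KB-8-5-11, 500 cells/well, 72 hr, 37C/5% CO2, 11-pt titration, CellTiter-Glo readout; confirmatory runs ± 1uM tariquidar in medium.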
A short description of assay [3]: qHTS for Hypoxia signaling pathway (HIF-1) antagonists against the NCATS CANVASS Library (AID 1347374). Further: nearly all actives have a fitted effect of over 60% in size. Further: potency means the concentration at half of the fitted maximal effect. The essentials:
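Antagonism scored as loss of CoCl2-driven (60 uM stock added) HRE beta-lactamase signal, read by CCF4 FRET at 460/530 nm. Compounds were tested in an 11-point series on ME-180 reporter cells for 17 hrs at 37C, with parallel CellTiter-Glo cytotoxicity.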

A short description of assay [4]: qHTS for Inflammasome Signaling Inhibitors: IL-1-beta AlphaLISA screen against the NCATS CANVASS Library (AID 1347379).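 Further: human THP-1 cells primed with LPS then triggered with ATP.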 The gist of the method: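 Secreted IL-1B from human THP-1 cells quantified by AlphaLISA 16 hr after compound addition (final up to 57.5 uM). A 1 hr compound pretreatment preceded inflammasome activation with 250 ng/mL LPS plus 1.25 mM ATP (final).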

Assay [5] in a line: Secretion counterscreen for inhibitors of the SERCaMP assay screened against the NCATS CANVASS Library (AID 1347390).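 Further: light from luciferase secreted into medium read as a measure of general secretion; series mostly up to about 77 µM.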 The essentials: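 Natural products are titrated in an 11-point series up to 77 uM onto SH-SY5Y-GLuc STOP cells for 20 h. Secreted reporter activity is measured as coelenterazine-driven luminescence, with Brefeldin A on each plate.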
For orientation: The purpose of a counterscreen is to sort out artefacts and off-target activity.

Assay [6] can be described thus: qHTS for activators of Nrf2/ARE signaling pathway screened against the NCATS CANVASS Library (AID 1347391). Further: nearly all actives have a fitted effect of over 60% in size. Further: potency means the concentration at half of the fitted maximal effect. The gist of the method: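 Beta-lactamase reporter signal, read as 460 and 530 nm emission under 405 nm excitation after 2 h CCF4 loading, reflected ARE activation in HepG2 cells treated 16 h with an 11-point series.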
The nature of assay [7]: qHTS for inhibitors of Wild type Zika virus screened against the NCATS CANVASS Library (AID 1347396).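 Further: ATP luminescence of surviving cells so rescue from viral cell killing; series mostly up to about 46 µM.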 The gist of the method: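 Luminescent CellTiter Glo read-out of virus-induced cytotoxicity, 72 h post-infection, in Vero 766 cells. Compounds were tested at 11 concentrations; uninfected, vehicle-treated wells defined 100% inhibition.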
The nature of assay [8]: qHTS for Antimalaria activity screened against the NCATS CANVASS Library (AID 1347380). Further: nearly all actives have a fitted effect of over 40% in size. Further: potency means the concentration at half of the fitted maximal effect. The gist of the method:
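Compounds are titrated over 11 concentrations onto Dd2 parasite cultures (0.3% parasitemia, 2.5% hematocrit). Growth over 72 h at 37C in low oxygen is measured as SYBR Green DNA fluorescence after lysis.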

A short description of assay [9]: HEK-293 Cancer Cell Toxicity qHTS against the NCATS CANVASS Library (AID 1347355). Further: series mostly up to about 46 µM; nearly all actives have a fitted effect of over 65% in size. The gist of the method:
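First, 1000 cells go into each well and rest for 4 hours. Next, an 11-point dilution range is pinned in. Plates then incubate 72 hours before CellTiter-Glo addition and luminescence reading.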

Take `[C-]#[N+][C@@]12C(=O)[C@@H]3[C@@H](O[C@@]4(C(=O)N(C)c5cccc1c54)C3(C)C)C(=O)[C@@]2(C)C=C`: the Potency entry in assay [1], in assay [2], in [4], in [5] and in assay [6] was “inactive” throughout. In addition, the Potency in [3] is 2980 nM (active).

As for `C=C1CCC2C(C)(C(=O)O)CCC(CC/C(C)=C/C(=O)NC(CCC(N)=O)C(=O)O)[C@@]2(C)C1` (stereo partly drawn), the Potency result in assay [4] and in assay [6] was “inactive” in each case. Further, the compound was classed as inactive in assay [7].

Turning to `C=C[C@]1(C)CC[C@@H]([C@H](C)C(=O)CC=C(C)C)O1`, the Potency entry in [1], in assay [3], in [4], in [8], in assay [5] and in [6] was “inactive” in each case.

Take `CCC(C)=C1OC(=O)[C@H](C)[C@H](O)[C@H](Cc2cccnc2)NC(=O)C(NC(=O)c2ncccc2O)C(C)OC1=O` (stereo partly drawn): the Potency entry in assay [9], in assay [8], in assay [5] and in assay [6] was “inactive” throughout. For the same compound, the call in assay [7] was inactive.

As for `C[C@@]12CCC[C@@](C)(C(=O)O)[C@H]1CC[C@@]13C[C@@H](CC[C@H]12)[C@](C)(O)C3`, the Potency result in assay [9], in assay [2], in [3], in [4], in assay [8] and in [5] was “inactive” each time. Further, in [7], the compound was called inactive.

With `C/C=C/[C@H]1[C@H]2C(=O)c3c(O)c(C)c(O)c(C)c3[C@]1(C(=O)O)C(=O)C=C2C`, the Potency entry in assay [9], in assay [2], in assay [4], in assay [8] and in assay [6] was “inactive” throughout. Moreover, in assay [7], the call was inactive.

For the compound `O=c1cc(-c2ccc(O)cc2)oc2cc(O)c([C@@H]3OC(CO)[C@H](O)[C@@H](O)[C@H]3O)c(O)c12` (stereo partly drawn), the Potency result in [3], in assay [4], in assay [8], in assay [5] and in assay [6] was “inactive” in each case.

On to `C=C1C[C@]23C=CC(=O)[C@@](C)(CCCC(C)C(=O)N[C@@H](CO)C(=O)O)[C@@H]2C[C@@H]1CC3` (stereo partly drawn), for which the Potency result in assay [1], in assay [2], in assay [3], in assay [4], in [8] and in assay [6] was “inactive” each time. Also, in assay [7], the compound was called inactive.

For `C[C@@]12CCC[C@@](C)(C(=O)OP(=O)(O)OC[C@H]3O[C@@H](n4cnc5c(N)ncnc54)[C@H](O)[C@@H]3O)[C@H]1C[C@@H](O)[C@@]13C[C@@H](CC[C@@H]21)[C@](C)(O)C3`, the Potency result in [1], in [9], in assay [2], in [4], in assay [8] and in assay [6] was “inactive” in each case. The result in assay [7] was inactive.

Turning to `CN1C(=O)C(=O)N2C(=C[C@]3(c4c[nH]c5ccccc45)c4ccccc4N[C@H]23)C1=O`, the Potency result in assay [9], in assay [4] and in assay [5] was “inactive” throughout. For the same compound, in assay [7], the compound was called inactive.

For the compound `CO[C@@H](C[C@@H](C)[C@@H](O)/C=C/C=C/CNC(=O)C(C)(C)[C@H](O)\C(C)=C/C=C\C=C\Cc1cnco1)[C@]1(O)[C@@H](C)C(=O)N(C)[C@@]12COC2=O`, the Potency result in [9] and in assay [4] was “inactive” in each case.

Regarding `C=C[C@]1(C)CC[C@@H]([C@H](C)C(=O)/C=C/C(C)(C)O)O1`, the Potency entry in [2], in assay [3], in assay [4] and in assay [8] was “inactive” in each case. In addition, the Potency in [6] was 16600 nM (active).

For the compound `C=CC(C)(C)C(=O)[C@@H](C)[C@@H]1CC[C@@](C)(C=C)O1`, the Potency result in assay [8], in [5] and in assay [6] was “inactive” throughout. In [7], the outcome was inactive.

In the case of `CC(C)=CCCC(C)(O)[C@H]1CC=C(C)C(O)C1` (stereo partly drawn), the Potency entry in [1], in assay [4], in assay [5] and in assay [6] was “inactive” each time.

Regarding `COC(=O)[C@@]12Oc3cccc(O)c3C(O)=C1C(=O)C[C@H](C)[C@H]2O`, the Potency entry in [9], in assay [2], in assay [4] and in assay [8] was “inactive” in each case.

`COC1C(C)OC(OCC23C[C@@H]4[C@H](C)CC[C@H]4C4(C=O)CC2C=C(C(C)C)C34C(=O)O)[C@@H](O)[C@H]1O` (stereo partly drawn): the Potency entry in assay [9], in [3], in [4], in assay [8], in assay [5] and in assay [6] was “inactive” each time.

For the compound `C/C=C1/C2=CCCN3C(=O)O[C@H]([C@H]1O)[C@H]23`, the Potency entry in [9], in [4], in [5] and in assay [6] was “inactive” in each case. In addition, the call in assay [7] was inactive.

For the compound `COC(=O)[C@]1([C@H]2CCC(=O)O2)CC(=O)c2c(O)cc(C)cc2O1`, the Potency result in assay [1], in [3], in assay [5] and in assay [6] was “inactive” in each case.

Take `CC(C)=CCC[C@]1(C)[C@H]2CC(=O)[C@@]3(CO3)[C@@H]1C2`: the Potency entry in assay [2] and in [5] was “inactive” each time. The call in assay [7] was inactive.

On to `O=C1c2c(O)cc(O)cc2OC(c2ccc(O)cc2)C1O` (stereo not drawn), for which the Potency result in assay [9], in [2] and in assay [6] was “inactive” in each case. Also, the Potency in [8] was 5.3 nM (active). Besides, in [7], the compound was classed as inactive.
